CHO-K1 Ca PAM: M1 PAM counterscreen hit in parental CHO-K1 cells | ATP EC20, Fluo-8 calcium fluorescence; 0% at ATP EC20, 100% at ATP max | activation, % at 3 µM | actives 0.02% (n = 360,000) | AID 602247;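 active means activation above the run cutoff, the mean activation of all test compounds plus 3 SD, cut at about 40% in these data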;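 further: peak over basal fluorescence ratio in a 140 s read after ATP addition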
M1 PAM: positive allosteric modulators of human M1 muscarinic receptor. P11229. CHO-K1 hM1, Fluo-8 calcium fluorescence, ACh EC20; 0% = ACh EC20, 100% = maximal ACh. activation, % at 3 µM. actives 0.088% (n = 360,000). AID 588819; in the data active means activation above about 19%, passing the limit was not always enough
Target sequence (P11229 whole entry, looked up): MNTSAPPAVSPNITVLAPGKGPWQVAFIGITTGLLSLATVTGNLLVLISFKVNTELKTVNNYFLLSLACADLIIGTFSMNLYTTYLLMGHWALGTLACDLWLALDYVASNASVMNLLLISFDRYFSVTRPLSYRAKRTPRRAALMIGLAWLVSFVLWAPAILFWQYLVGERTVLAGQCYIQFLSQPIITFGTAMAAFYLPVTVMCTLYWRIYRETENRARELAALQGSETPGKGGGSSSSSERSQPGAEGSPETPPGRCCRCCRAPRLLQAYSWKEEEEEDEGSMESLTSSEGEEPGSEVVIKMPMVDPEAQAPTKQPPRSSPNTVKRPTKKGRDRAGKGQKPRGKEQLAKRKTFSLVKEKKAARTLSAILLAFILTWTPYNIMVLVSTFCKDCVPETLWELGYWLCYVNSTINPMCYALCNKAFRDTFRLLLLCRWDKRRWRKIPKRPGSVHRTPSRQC
CHO-K1 Ca antag: M1 antagonist counterscreen hit in parental CHO-K1 cells | ATP-induced calcium, Fluo-8 fluorescence | inhibition, % at 3 µM | actives 0.6% (n = 360,000) | AID 602250;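 active means inhibition above a per-plate cutoff, the plate's mean sample inhibition plus 3 SD, cut at about 24% in these data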;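 further: 0% = DMSO plus EC80 ATP and 100% = DMSO alone without ATP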
M1 ag: agonists of human M1 muscarinic receptor. CHO-K1 hM1, Fluo-8 calcium fluorescence, agonist mode; 0% DMSO, 100% acetylcholine EC100. activation, % at 3 µM. P11229. actives 0.33% (n = 360,000);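 active means activation above the run's mean compound activation plus 3 SD, cut at about 16% in these data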;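 further: peak over basal fluorescence ratio within a 140 s kinetic read after compound addition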
M1 ag parental: nonselective activator or artifact in parental CHO-K1 cells. Fluo-8 calcium fluorescence; scaled to maximal ATP response, vehicle zero. activation, % at 3 µM. actives 0.48% (n = 360,000); in the data active means activation above about 15%;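 further: untransfected CHO-K1 host cells lacking M1 receptor as counterscreen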
M1 antag: blocks human M1 muscarinic receptor | inhibition, % at 3 µM | actives 1.3% (n = 360,000) | AID 588852 | CHO-K1 hM1, Fluo-8 calcium fluorescence, ACh EC80 antagonist;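 active means percent inhibition above its own plate's cutoff, namely the mean of that plate's compound wells plus 3 SD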;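 further: peak over basal fluorescence ratio during 140 s after agonist addition; 0% = ACh EC80 plus DMSO and 100% = DMSO alone without agonist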
Numbers without * were called inactive; ! = not active in a repeat. Sampled rows, rich in hits. Any-hit rate of the full collection: about 2.4%.

SMILES	CHO-K1 Ca PAM	M1 PAM	CHO-K1 Ca antag	M1 ag	M1 ag parental	M1 antag
O=C(Nc1ccc(F)cc1)N1CCN(C(=O)C2CCCO2)CC1 (stereo not drawn)	6.7	2.5	-0.8	-0.5	4.2	-2.1
CCN1/C(=C/C(C)=C/c2sc3ccccc3[n+]2CC)Sc2ccccc21	-8.0	-23.6	34.3*	11.2	19.9*!	47.6*
CC(C)(C)C(=O)NNC(=O)C1CC1(c1ccccc1)c1ccccc1 (stereo not drawn)	3.9	6.1	-15.8	-0.9	0.7	-6.5
O=S(=O)(NC1CCCCC1)c1ccc(N2CCOCC2)nc1	19.9	7.9	-4.2	-1.3	19.3*	-4.9
O=C(O)c1cccc(S(=O)(=O)Nc2ccc(-c3ccccc3)cc2)c1	9.9	2.0	-8.4	-5.4	0.7	-11.2
CC(C)Cn1c(N)c(C(=O)COC(=O)Cc2cccs2)c(=O)n(C)c1=O	-10.6	-11.6	12.1	3.3	12.8	29.5*
CNC(=O)COC(=O)c1ccc2c(c1)S(=O)(=O)c1ccccc1C2=O	10.4	11.6	-21.3	-2.9	3.3	-8.3
O=C1CCCC2=C1C1c3ccccc3C(=O)N1c1ccc(C(=O)c3ccccc3)cc1N2 (stereo not drawn)	-1.3	-0.8	24.2*	-2.8	2.8	8.2
COc1ccc(OC(=O)COc2ccc(Cl)cc2)cc1	6.9	7.0	-7.4	-6.2	0.2	-10.4
CNC(=S)NNC(=O)c1cn(C)nc1C	-14.7	6.0	24.2*	0.5	-0.7	6.9
COC(=O)C1=C(C)N(Cc2ccccc2)C(=NCc2ccccc2)N[C@H]1c1ccccc1	6.0	0.1	9.2	-5.9	15.9*	16.1
COC(=O)c1ccc(CN2CCC(Oc3cccc(C(=O)N4CCOCC4)c3)CC2)cc1	1.3	-17.8	4.4	18.5*	2.7	83.9*
COc1cc(C)c(C)cc1S(=O)(=O)NC1CC(C)(C)NC(C)(C)C1	-14.2	12.6	-1.2	-2.6	0.4	-22.1
O=C(CSc1nnc(-c2cccc(Br)c2)o1)NCC1CCCO1 (stereo not drawn)	-12.2	4.5	26.4*	0.3	-0.2	1.5
CN(C)C(C)(C)C#CCCCCC#CC(C)(C)N(C)C	18.8	9.6	-10.0	-9.0	1.0	-19.0
O=c1cc(-c2ccccc2)ss1	14.6	11.5	-6.3	-3.3	-0.5	-18.1
CC(OC(=O)c1ccc(Cl)c([N+](=O)[O-])c1)C(=O)N1CCN(Cc2ccccc2)CC1 (stereo not drawn)	-4.8	-7.5	7.0	-2.6	2.3	18.0
O=C(c1cc(-c2ccc(Cl)cc2Cl)on1)N1CCN(C(=O)c2ccco2)CC1	-6.8	13.7	24.5*	7.6	-0.5	-19.6
CC(=O)c1cccc(CN2CCC(C(=O)Nc3cccc(-c4ccn[nH]4)c3)CC2)c1	-6.3	4.4	-0.5	-4.8	1.6	-1.7
Cc1ccccc1C(OCCN(C(C)C)C(C)C)c1ccccc1 (stereo not drawn)	8.4	-27.4	1.1	-13.6	0.1	100.7*
O=C(COc1ccccc1Cl)NC(=O)NC1CCCC1	17.1	-21.9	-8.7	-9.0	0.9	34.2*
O=C(c1ccncc1)N1N=C(C2CCCCC2)CC1(O)C(F)(F)F (stereo not drawn)	-2.3	-31.0	0.2	-12.8	-0.1	36.9*
CC1Cc2ccccc2N1S(=O)(=O)c1cccc(C(=O)NCCCO)c1 (stereo not drawn)	5.8	3.1	4.9	-3.5	0.6	-4.2
Cc1cccc(C(=O)NN2S(=O)(=O)c3ccccc3S2(=O)=O)c1	12.5	5.4	-21.6	-2.5	0.8	32.9*
N#Cc1ccc(OCC(=O)Nc2nc(-c3cccnc3)cs2)cc1	4.4	-5.7	-13.1	0.0	6.6	6.5
C=CC(=O)Nc1ccc(CN2C(=O)N(c3c(Cl)c(OC)cc(OC)c3Cl)Cc3cnc(NCCCCN(CC)CC)nc32)cc1	-5.9	-29.5	-4.4	-11.0	-0.3	38.8*
COc1ccccc1C(=O)NCC(=O)N1CCN(C/C=C/c2ccccc2)CC1	7.9	0.5	-11.5	21.8*	0.4	-1.8
COc1ccc(NC(=O)c2cc(-c3ccccc3)nc3c2cnn3C(C)C)c(OC)c1	13.0	4.1	-2.0	0.6	0.0	-7.1
CCOC(=O)c1sc(NC(C)=O)cc1C	14.9	8.3	-7.9	-2.6	0.4	-13.9
